For 70 compounds, inhibition results are on record in PubChem BioAssay AID1850 (Southern Research Specialized Biocontainment Screening …, 2009).

As usually defined, the inhibition is the change of the read-out against control, counted positive when it falls.

Each structure is given as a SMILES string. About 1,000 (0.32%) of roughly 310,000 compounds were called active. These entries were drawn from the full list. Entries with a potency or affinity are not part of this list. A number with no mark means an inactive call. The rule behind the calls is not given here.

This test can be described thus: Inhibition of PhoP regulon, Salmonella typhi GFP reporter cells, confirmation, 4 h (AID 1850).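 Note: 0% = induced wells with vehicle and 100% = uninduced wells.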 The settings on record: Salmonella Typhi PhoP-promoter GFP reporter, fluorescence, at 50 µM, hits give high values.
With `O=C(CNc1cccc(S(=O)(=O)N2CCOCC2)c1)N1CCc2ccccc21`, the inhibition is -12.4%.

`Cc1cc(-n2c(=S)sc3c(=O)n(-c4ccc(F)cc4)c(SCC(=O)O)nc32)ccc1Cl`: the inhibition was 2.23%. In the case of `CN(c1ccccc1)S(=O)(=O)c1ccc(NC(=O)c2ccc(F)cc2)cc1`, the inhibition is -3.04%. As to `Cc1cc(OCC(=O)Nc2ccc(OCc3ccccc3)cc2)nc(C(C)C)n1`, the inhibition is -4.55%.

For the compound `O=C(CCn1cnc(-c2ccccc2)c1-c1ccccc1)N/N=C/c1ccccc1O`, the inhibition is -2.92%. Take `COc1cccc(-c2ccc(SCC(=O)NC3CCCC3)nn2)c1`: the inhibition is -7.47%.

Regarding `CCN1CCN(C(=O)CCS(=O)(=O)c2cc3c(cc2Cl)NC(=O)CO3)CC1`, the inhibition is 12.4%.

In the case of `CCn1c(C)cc(/C=C2/SC(=S)N(CC(=O)O)C2=O)c1C`, the inhibition was 6.61%. `O=C(Oc1cccc(NC(=O)c2ccco2)c1)c1cccc(S(=O)(=O)N2CCCCC2)c1`: the inhibition was 2.38%. Regarding `CCn1c(=N)n(CC(=O)c2ccc(Br)s2)c2ccccc21`, the inhibition was 11.2%. Turning to `Cn1c(=N)n(CC(=O)c2ccc(Br)s2)c2ccccc21`, the inhibition is -0.89%.

Take `N=c1n(CC(=O)c2cccs2)c2ccccc2n1Cc1ccccc1`: the inhibition is 11.7%. In the case of `CCN(CC)CCn1c(=N)n(CC(=O)c2ccc(Br)s2)c2ccccc21`, the inhibition was 14.1%. `CCc1cc(CNC(=O)C2CCC(=O)N(CCc3ccc(OC)cc3)C2)on1` (stereo not given): the inhibition is -3.38%.

For the compound `CCOC(=O)C1=C(c2ccccc2)NC(N)=NC1c1ccc(OCc2ccc(Cl)cc2)c(OC)c1` (stereo not given), the inhibition was 0.34%. Turning to `CCOC(=O)C1=C(c2ccccc2)Nc2ncnn2C1c1ccc(C(=O)O)cc1` (stereo not given), the inhibition is -0.92%.

Regarding `Cc1ccc(SCc2cc(=O)[nH]c(N3CCOCC3)n2)cc1`, the inhibition is 4.21%. In the case of `C#CCOCCOCCOCCNc1nc(N2CCN(C(=O)CCCCCCCCCCNC(=O)Cn3cc(C[C@@H](C)O)nn3)CC2)nc(N2CCN(C(=O)CCCCCCCCCCNC(=O)[C@H](CCCN=C(N)N)n3cc(C[C@@H](C)CC)nn3)CC2)n1`, the inhibition was 25.7%.

In the case of `C#CCOCCOCCOCCNc1nc(N2CCN(C(=O)CCCCCCCCCCNC(=O)[C@H](CCCCN)n3cc(CCCC(=O)O)nn3)CC2)nc(N2CCN(C(=O)CCCCCCCCCCNC(=O)[C@H](CCCN=C(N)N)n3cc(C[C@@H](C)CC)nn3)CC2)n1`, the inhibition was 13.7%. On to `C#CCOCCOCCOCCNc1nc(N2CCN(C(=O)CCCCCCCCCCNC(=O)[C@@H](CCSC)n3cc(CCO)nn3)CC2)nc(N2CCN(C(=O)CCCCCCCCCCNC(=O)[C@H](CCCN=C(N)N)n3cc(C[C@@H](C)CC)nn3)CC2)n1`, for which the inhibition was -10.5%. Regarding `C#CCOCCOCCOCCNc1nc(N2CCN(C(=O)CCCCCCCCCCNC(=O)[C@H](CCCCN)n3cc(C)nn3)CC2)nc(N2CCN(C(=O)CCCCCCCCCCNC(=O)[C@H](CCCCN)n3cc(CCCC(=O)O)nn3)CC2)n1`, the inhibition was -29.8%.

For the compound `C#CCOCCOCCOCCNc1nc(N2CCN(C(=O)CCCCCCCCCCNC(=O)[C@H](CCCCN)n3cc(C[C@@H](C)CC)nn3)CC2)nc(N2CCN(C(=O)CCCCCCCCCCNC(=O)[C@@H]([C@H](C)O)n3cc(C)nn3)CC2)n1`, the inhibition was 51.8%. As to `C#CCOCCOCCOCCNc1nc(N2CCN(C(=O)CCCCCCCCCCNC(=O)[C@H](CCCCN)n3cc(CCO)nn3)CC2)nc(N2CCN(C(=O)CCCCCCCCCCNC(=O)[C@H](CCCCN)n3cc(CCCC(=O)O)nn3)CC2)n1`, the inhibition was -30.2%. As to `C#CCOCCOCCOCCNc1nc(N2CCN(C(=O)CCCCCCCCCCNC(=O)[C@H](CCCCN)n3cc(CCCC(=O)O)nn3)CC2)nc(N2CCN(C(=O)CCCCCCCCCCNC(=O)[C@H](CCCCN)n3cc(CCCC(=O)O)nn3)CC2)n1`, the inhibition is 0.23%.

In the case of `COc1ccccc1/C=N/NC(=O)c1nnn(-c2nonc2N)c1CSC1=NCCS1`, the inhibition was -3.46%. With `COc1cc(/C=C/C(=O)Nc2ccncc2)cc(OC)c1OC`, the inhibition was 9.98%. As for `Cc1nn(-c2ccccc2)c(N2CCCC2)c1/C=N/NC(=O)c1cc(-c2cccs2)nc2ccccc12`, the inhibition is -12.2%. For `CCOC(=O)C1(CCCc2ccccc2)CCN(C(=O)CCN2CCCCC2=O)CC1`, the inhibition was -9.1%. For `O=C(c1ccc(COc2ccccc2Cl)o1)N1N=C(C(F)F)CC1(O)C(F)F` (stereo not given) the value was -0.36%; for `Cc1ccc(C(O)P(=O)(Oc2ccccc2)Oc2ccccc2)cc1` (stereo not given), -35.5%. Turning to `COc1ccc(NC(=O)CCN2C(=O)C3CC=C(Cl)CC3C2=O)cc1` (stereo not given), the inhibition is -3.04%. For `C#CCOCCOCCOCCNc1nc(N2CCN(C(=O)CCCCCCCCCCNC(=O)Cn3cc(C[C@@H](C)O)nn3)CC2)nc(N2CCN(C(=O)CCCCCCCCCCNC(=O)[C@H](CCCCN)n3cc(C[C@@H](C)CC)nn3)CC2)n1` the value was 14.8%; for `C#CCOCCOCCOCCNc1nc(N2CCN(C(=O)CCCCCCCCCCNC(=O)[C@H](CO)n3cc(CCCSC)nn3)CC2)nc(N2CCN(C(=O)CCCCCCCCCCNC(=O)[C@H](CCCCN)n3cc(C[C@@H](C)CC)nn3)CC2)n1`, -5.02%; for `C#CCOCCOCCOCCNc1nc(N2CCN(C(=O)CCCCCCCCCCNC(=O)[C@H](CO)n3cc(CCCSC)nn3)CC2)nc(N2CCN(C(=O)CCCCCCCCCCNC(=O)[C@H](CCCN=C(N)N)n3cc(C[C@@H](C)CC)nn3)CC2)n1`, 25.4%. Consider `C#CCOCCOCCOCCNc1nc(N2CCN(C(=O)CCCCCCCCCCNC(=O)[C@@H](CCC(=O)O)n3cc(CCCCCN)nn3)CC2)nc(N2CCN(C(=O)CCCCCCCCCCNC(=O)[C@H](CO)n3cc(CCCCCN)nn3)CC2)n1`, for which the inhibition is -6.21%.

In the case of `C#CCOCCOCCOCCNc1nc(N2CCN(C(=O)CCCCCCCCCCNC(=O)[C@@H](CCC(=O)O)n3cc(CCCCCN)nn3)CC2)nc(N2CCN(C(=O)CCCCCCCCCCNC(=O)[C@H](CO)n3cc(CCCSC)nn3)CC2)n1`, the inhibition is -11.4%. As for `C#CCOCCOCCOCCNc1nc(N2CCN(C(=O)CCCCCCCCCCNC(=O)[C@@H](CCC(=O)O)n3cc(CCCCCN)nn3)CC2)nc(N2CCN(C(=O)CCCCCCCCCCNC(=O)[C@H](CCCCN)n3cc(C[C@@H](C)CC)nn3)CC2)n1`, the figure is -7.23%; as for `CC1CCCN(C(=O)C23CCC(C)(C(=O)C2)C3(C)C)C1` (stereo not given), -4.73%. Take `COc1cc(CCC(=O)N2CC(C)OC(C)C2)cc(OC)c1OC` (stereo not given): the inhibition is -14.2%. As for `CC(C)CN(C(=O)CN(C)C(=O)c1ccco1)c1c(N)n(CC(C)C)c(=O)[nH]c1=O`, the figure is -1.06%; as for `Cc1cc2oc(=O)cc(Cn3ncc(Cl)c(Cl)c3=O)c2cc1Cl`, -3.81%. In the case of `Cc1cccc(OCCNc2cc(N3CCN(C)CC3)ccc2[N+](=O)[O-])c1`, the inhibition was -4.31%. In the case of `COC(=O)[C@@H](NC(=O)c1ccccc1)[C@@H](C)O`, the inhibition is -3.17%. Consider `COc1cccc(CN2CC(C(=O)NC3CCC3)CCC2=O)c1` (stereo not given), for which the inhibition was -3.12%. In the case of `C/C(=N\Nc1ccccc1Cl)c1ccc(-n2ccnc2)cc1`, the inhibition is 7.81%. With `CCCCOC(=O)c1ccc(NC(=O)COC(=O)CSc2nc(C)cc(C)n2)cc1`, the inhibition is -5.18%.

As for `CNCCC1Sc2ccccc2Oc2ccccc21` (stereo not given), the inhibition is 10.6%.

For the compound `CN(C)CCC1Sc2ccccc2Oc2ccccc21` (stereo not given), the inhibition is -1.34%. Take `COc1ccccc1NC(=O)CSc1nnc(CCC(=O)Nc2ccccc2F)n1C`: the inhibition was -5.48%. Regarding `Cc1ccc(C(=O)Nn2cnnc2)cc1`, the inhibition is -11.2%. With `O=C1NC(c2ccccc2)C(C(=O)c2cccs2)C(O)(C(F)(F)F)N1` (stereo not given), the inhibition was 0.79%. `COc1cc(C2NC(=O)NC(O)(C(F)(F)F)C2C(=O)c2cccs2)ccc1O` (stereo not given): the inhibition was -4.52%. Take `O=C1NC(c2ccncc2)C(C(=O)c2cccs2)C(O)(C(F)(F)F)N1` (stereo not given): the inhibition is 2.95%. Turning to `CCOC(=O)C1C(c2cccs2)NC(=O)N(C)C1(O)C(F)(F)F` (stereo not given), the inhibition was -2.14%. Consider `CCc1nnc(NC(=O)CN2CCN(CC)CC2)s1`, for which the inhibition is -8.02%. As for `Cc1cccc2nc3ccccc3cc12`, the inhibition is -7.86%.

As for `Nc1c2ccccc2nc2ccccc12`, the inhibition is 17.1%. In the case of `COCCNC(=O)c1ccc(CN2CCC(Cc3ccccc3)CC2)cc1`, the inhibition was -1.7%. For `CCOC(=O)C1CCN(C(=O)c2ccccc2NS(=O)(=O)c2ccc(C)cc2)CC1`, the inhibition was -7.2%. `CC(Sc1nnc(N)s1)C(=O)Nc1ccc2c(c1)OCCO2` (stereo not given): the inhibition was -3.64%. `CCCNC(=O)Cn1cnc([N+](=O)[O-])n1`: the inhibition is -4.49%. `O=C(Cc1ccccc1)NC(C(=O)O)C(O)c1ccc([N+](=O)[O-])cc1` (stereo not given): the inhibition was 3.65%. As for `O=[N+]([O-])c1ccc(C(O)C(CO)NC(=S)Nc2ccccc2)cc1` (stereo not given), the figure is 11.5%; as for `CCOC(=O)C(NC(C)=O)C(O)c1ccc([N+](=O)[O-])cc1` (stereo not given), 3.41%. On to `O=C(O)CC(Cc1ccc(Cl)cc1)C(=O)Nc1ccc([N+](=O)[O-])cc1` (stereo not given), for which the inhibition is -5.39%. As to `NC(CO)C(O)c1ccc([N+](=O)[O-])cc1` (stereo not given), the inhibition is -4.54%. For `CC(Cc1ccccc1)NC(=O)Cc1ccc([N+](=O)[O-])cc1` (stereo not given), the inhibition is -4.09%. Consider `Cc1ccc([N+](=O)[O-])cc1S(=O)(=O)NCc1cccnc1`, for which the inhibition was -0.437%. For `COc1ccc(CC(=O)NC(C)C2COc3ccccc3O2)cc1OC` (stereo not given), the inhibition was 0.47%.

Turning to `O=C(NNS(=O)(=O)c1ccc(Cl)cc1)c1cccc(S(=O)(=O)N2CCOCC2)c1`, the inhibition is 6.08%.
